Shown are actives, neighbours in structure and some others; about 4.7% of the full set was active somewhere.
HSF1 inh = HSF1 inhibition; NIH3T3-HGL HSE-luciferase, MG132-induced, luminescence 8 h; hits give low values; activity change, negative = inhibition, % at 7.5 µM (by protocol); 300,000 tested, 0.77% active;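 active = more than half of replicate wells show activity change below -50%, luminescence cut by over half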;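 note: luciferase reports HSF-1 transcriptional activity via heat shock element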
HSP90 refold inh = blocks HSP90-mediated luciferase refolding in reticulocyte lysate; inhibition, % at 5.6 µM; 290,000 tested, 0.91% active; Rabbit reticulocyte lysate, luciferase refolding luminescence, 3 h;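 active = inhibition above the screen-wide mean plus 3 SD, computed separately per campaign, cut at about 16% in these data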;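 note: inhibitors lower the luminescence because luciferase stays unfolded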
HSF-1 act = increases HSF-1 driven luciferase reporter signal; activation, % at 9 µM; 300,000 tested, 1.7% active; NIH3T3-HGL HSF-1 luciferase reporter, MG132, 8 h; 100% = twice DMSO control signal;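 active = mean replicate activation of at least 50% with a set share of replicates each reaching 50%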
TWEAK-Fn14 inh = TWEAK-Fn14 signaling inhibition; TWEAK-stimulated Fn14 reporter cells, luciferase luminescence, 8 h; inhibition, % at 10 µM; 360,000 tested, 2% active; in the data active = inhibition above about 50%
EBV LMP1 NFkB = Epstein-Barr LMP1 NF-kappaB reporter inhibition; inhibition, % at 12.5 µM; 350,000 tested, 0.69% active; LMP1-induced NF-kappaB luciferase reporter cells, luminescence; AID 504558; in the data active = inhibition above about 41%
TROY signal inh = inhibitors of TROY-dependent NF-kB signaling; Q293 LMP1-TROYcd NF-kB luciferase reporter, 4 h; inhibition, % at 10 µM; 360,000 tested, 0.98% active; AID 1347056;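 active = compounds whose plate-normalised and pattern-corrected inhibition of the luciferase reporter signal at the single screening dose is 50% or more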
Hits are given with their value; - = inactive; ? = inconclusive; . = no result given.

SMILES	HSF1 inh	HSP90 refold inh	HSF-1 act	TWEAK-Fn14 inh	EBV LMP1 NFkB	TROY signal inh
CCN1C(=O)[C@H]2[C@@H](c3ccc(C(F)(F)F)cc3)N[C@]3(CCCN(Cc4ccc(C(F)(F)F)cc4)C3=O)[C@H]2C1=O	.	.	.	-	-	-
c1ccc(CCNc2nc3ccccc3n3nnnc23)cc1	-	-	-	-	-	-
CCOc1ccc(-c2csc(/C(C#N)=C\c3ccc(O)c([N+](=O)[O-])c3)n2)cc1	-	-	-	103.8	-	70.7
CNS(=O)(=O)c1cc(NC(=O)c2cncn2-c2ccccc2)ccc1C	-	-	-	79	-	-
COc1ccc(CNC(=O)Nc2nnc([C@H]3C[C@H](O)[C@@H](CO)O3)s2)cc1	.	.	.	-	.	-
Cc1cccc2cc(C#N)c(N3CCOCC3)nc12	-	-	-	54	-	-
O=S1(=O)CC(N2CCCC2)CN1Cc1cn(Cc2cccc(Cl)c2)nn1 (stereo not given)	.	.	.	-	.	-
COc1ccc(C)cc1-n1c(=O)c2ccccc2c2ccccc2c1=O	-	-	315.2	-	-	-
Oc1ccc(-c2cnns2)c(O)c1	-	-	-	63.0	-	-
O=C(N/N=C/c1ccccc1)c1ccco1	-	-	-	-	-	-
COc1ccc(-n2c(=O)c3ccccc3c3ccccc3c2=O)c(OC)c1	-	-	-	-	-	-
O=c1[nH]c2ccccc2nc1/C=C/c1ccc(O)cc1	-	-	-	-	-	-
CCOC(=O)[C@]12CCCC=C1N(Cc1ccc(Cl)cc1Cl)C(=O)[C@H](CC(=O)NCCc1ccccc1OC)C2	.	.	.	-	.	-
CCc1ccc(C(=O)Cc2cc3cccc(OC)c3oc2=O)cc1	-	-	80	-	-	-
COc1ccc(NC(=O)COc2ccc(-c3nn(C)c(=O)c4ccccc34)cc2)cc1	-82.7	-	-	-	-	-
O=C(NCc1ccco1)c1sc2cc(Cl)ccc2c1Cl	-	-	-	-	-	-
Cc1sc2nc(CSc3nc4ccccc4c(=O)n3CCCN3CCOCC3)[nH]c(=O)c2c1C	-	-	61	-	-	-
C/C(=N\O)C1CCCCC1	-57.5	-	-	.	.	.
COc1ccc(C(=O)NCc2ccncc2)cc1S(=O)(=O)N1CCOCC1	.	.	.	-	-	-
Cc1ccc(S(=O)(=O)NC(=O)C2(C)CCN2C(=O)c2ccccc2)cc1 (stereo not given)	.	.	.	-	.	-
O=C(COc1ccccc1)NC(=S)Nc1cccc2c(O)cccc12	.	.	.	-	-	-
Cc1ccc(C(=O)c2cc3ccccc3o2)cc1[N+](=O)[O-]	-	-	64.4	-	-	-
c1ccc2c(c1)oc1c(Nc3ccc4c(c3)OCCO4)ncnc12	-	-	-	67	-	-
N#CC(=Nc1cccc(F)c1)C1=C(O)c2ccccc2C1=O	.	.	.	-	.	-
Cc1cc(C)n(C2CCCCC2OC(=O)c2ccccc2F)n1 (stereo not given)	-	-	-	-	42	-
SMILES	HSF1 inh	HSP90 refold inh	HSF-1 act	TWEAK-Fn14 inh	EBV LMP1 NFkB	TROY signal inh
Oc1ccc(C[C@H]2CNC(=S)N2C[C@H]2CCCN2C[C@H](Cc2ccccc2)N2C[C@H](Cc3ccccc3)N(CC3CCCCC3)C2=S)cc1	.	.	.	-	.	-
CCOc1ccc(NC(=S)Nc2cccc3ccccc23)cc1	-	-	-	67.5	-	-
O=C(CSc1ccc(Cl)cc1)Nc1cc(-c2nc3ncccc3o2)ccc1Cl	-	-	-	.	.	.
CC(C)NC(=O)c1cc(C(=O)c2cc(Cl)ccc2O)coc1=N	-	-	-	69	-	-
COc1cc(/C=C/c2nc(N)nc(-c3ccccc3O)n2)cc(OC)c1OC	?	-	-	53	-	-
S=C(c1ccc(-c2ccc(Br)cc2)o1)N1CCCCC1	-	-	62.4	-	-	-
O=C(Nc1nc2ccccc2[nH]1)c1cccc(Br)c1	-	-	-	-	-	-
COc1ccc(-c2csc3ncn(Cc4ccccc4)c(=O)c23)cc1	-	-	-	90.8	-	-
O=C(c1ccco1)N1CCN(c2ccc(Cl)cc2)CC1	-	-	70	-	-	-
O=c1oc2cc(O)ccc2cc1-c1ccccc1	-	-	-	-	-	-
Cc1ccc(NC(=O)CSc2nn(-c3ccccc3)c(=S)s2)cc1S(=O)(=O)N(C)C	-	-	-	78.8	-	-
CCOC(=O)N1CCC(N2C(=O)c3ccccc3C2Nc2cccnc2)CC1 (stereo not given)	-	-	-	-	-	-
Cc1oc(-c2cccc(Cl)c2)nc1CN1CCCC(C(=O)NC(C)c2ccc3c(c2)OCCO3)C1 (stereo not given)	-	-	54	-	-	-
Cc1ccccc1-c1nc2ccccc2[nH]1	-	-	-	-	-	-
COc1cc(C2Nc3ccc4ncccc4c3C3=C2C(=O)CC(C)(C)C3)cc(OC)c1O (stereo not given)	-	-	-	-	-	-
NC(c1ccc(F)c(F)c1)c1nc(-c2cc(F)cc(F)c2)cs1 (stereo not given)	.	.	.	-	.	-
O=c1cc(-c2ccccc2Cl)oc2ccc([N+](=O)[O-])c(O)c12	-	-	-	-	-	-
CC(=O)Nc1cccc(NC(=O)C2CCCN2C(=O)Nc2cccc(C)c2)c1 (stereo not given)	-	-	-	-	-	-
CCOc1cc2[nH]c(=O)n(CCCN3CCN(c4ccc(OC)cc4)CC3)c(=O)c2cc1OCC	-	-	-	87	-	-
N=NC(=O)c1ccccc1Nc1c(O)[nH]c2ccccc12	.	.	.	52.8	-	-
CCOC(=O)COc1ccccc1/C=C\[N+](=O)[O-]	-61	-	-	104	-	87
CC(=O)N(C)C[C@@H]1Oc2ncc(C#Cc3ccc(F)cc3)cc2C(=O)N([C@@H](C)CO)C[C@H]1C	.	.	.	-	-	-
Cc1ccc(O)c(-c2[nH]ncc2C(=O)c2ccc(Br)cc2)c1	-	-	-	-	-	65.0
COc1ccc(N(C(=O)c2ccco2)C(C(=O)NC2CCCC2)c2cccs2)cc1 (stereo not given)	-	-	66	-	-	-
Cc1cccc(NS(=O)(=O)c2ccc(-c3cnc(C4CC4)o3)cc2)c1C	-	-	-	-	-	57.6
O=C(Oc1cccc(Nc2ncnc3ccccc23)c1)c1cccnc1	-	-	-	-	-	-
Nc1nc(-c2ccc(F)cc2)cc(C(F)(F)F)n1	-	-	-	-	-	-
O=C(CSc1nc2ccccc2c(=O)n1-c1ccc(F)cc1)Nc1ccc(Cl)c(S(=O)(=O)N2CCOCC2)c1	-	-	-	-	-	-
CCc1nc2c(OCc3ccc(C(F)(F)F)cc3)cccn2c1N(C)C(=O)C1CC1	.	.	.	-	.	-

Source: PubChem BioAssay (several laboratories)
